# The list is not random: actives were taken first. Their share in the collection is about 3.3%.
# PI4K2A inh – inhibitors of human PI4K2A; Q9BTU6; 0.13% of 420,000 active; purified PI4K2A, ADP-Glo luminescence, 1 h; hits give low values; activity change, negative = inhibition, % at 76.9 µM; in the data active means activity change below about -50%; inconclusive means mostly about -30% to -49%;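 further: -100% = wells without enzyme as full effect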
#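 Compounds are screened against recombinant PI4K2A using PI as substrate and ATP, the latter dispensed at 300 microM. Reactions run one hour at ambient temperature before ADP-Glo detection; full inhibition defined by wells lacking enzyme.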
# D3 ag – D3 dopamine receptor (human) agonism. P35462. D3R DiscoveRx beta-arrestin cells, luminescence, 90 min. max activation, %. 0.58% of 410,000 active; in the data active means max activation above about 30%; further: 0% is about no effect
#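 Cells at 1500/well, incubated overnight, then treated with pinned compounds (dopamine as control) for 90 min at 37 degrees C. DiscoveRx reagent added for 30 - 60 minutes at room temperature; luminescence read.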
# DRD3 antagonist – blocks the human D3 dopamine receptor | P35462 | D3R cells, DiscoveRx beta-arrestin luminescence, antagonist mode; hits give low values | max response, negative = inhibition, % | 2.5% of 360,000 active | AID 652054; in the data active means max response below about -50%; inconclusive means no clear call, values can overlap the other calls; further: on the % scale 0 is the no-effect control and ±100 the full control effect
#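 Cells expressing the human receptor were seeded at 1500 cells/well, incubated overnight at 37 degrees C in 5% CO2, then exposed to library compounds with dopamine controls for 90 minutes at 37 degrees C before luminescent detection.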
# PI5P4K alpha inh – blocks human PI5P4K alpha kinase activity | AID 652105 | PI5P4Kalpha enzyme, ADP-Glo luminescence, 60 min; hits give low values | 1.2% of 330,000 active | P48426 | max response, %; active means max response of -50% or lower; inconclusive means between -30% and -50%; inactive means -30% or higher; further: value at the top dose of about 77 µM; on the % scale 0 is the no-effect control and ±100 the full control effect
# Target sequence (P48426 whole entry, looked up): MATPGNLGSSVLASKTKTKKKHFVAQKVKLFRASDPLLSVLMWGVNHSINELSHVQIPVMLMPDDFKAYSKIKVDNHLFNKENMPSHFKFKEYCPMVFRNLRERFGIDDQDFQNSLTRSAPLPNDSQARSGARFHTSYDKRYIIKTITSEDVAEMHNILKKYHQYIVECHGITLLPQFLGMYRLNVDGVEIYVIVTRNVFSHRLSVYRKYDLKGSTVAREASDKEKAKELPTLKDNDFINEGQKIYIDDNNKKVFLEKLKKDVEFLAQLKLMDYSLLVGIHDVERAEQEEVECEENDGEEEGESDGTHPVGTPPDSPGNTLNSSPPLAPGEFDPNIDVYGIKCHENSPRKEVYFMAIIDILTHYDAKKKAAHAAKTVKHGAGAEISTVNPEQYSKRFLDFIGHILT
#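 Single end-point luminescence (ADP-Glo) quantified ADP from PI5P4Kalpha turnover; ATP 5 microM final, 1 h at RT, 0.1% CHAPS and 0.28 mM EGTA in HEPES pH 7.4.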
# LDHA block – blocks human lactate dehydrogenase A. P00338. purified LDHA, NADH/diaphorase-resazurin fluorescence; hits give low values. activity change, % (values are at about 110 or 230 µM). 0.15% of 480,000 active; in the data active means activity change below about -30%; inconclusive means mostly about -25% to -30%;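 further: plate controls were DMSO wells for no effect and wells without enzyme for full effect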
#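 Resorufin fluorescence (ex540/em590), read at 0 and 20 min after diaphorase/resazurin addition, reports the NADH left after a 5 min room-temperature reaction of 2 nM human LDH5 with 0.06 mM NADH and 0.2 mM pyruvate.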
# * marks the source's active call; other numbers are inactive results; ? = inconclusive; / = no result given.
SMILES,PI4K2A inh,D3 ag,DRD3 antagonist,PI5P4K alpha inh,LDHA block
CCCN1C(=O)CCc2cc(NC(=O)c3cccc(C)c3)ccc21,/,/,/,/,-5
Cc1cc(C(=O)CSc2nnc(COc3ccc(Cl)cc3)n2C)c(C)n1Cc1cccs1,/,/,/,/,1
Cc1cc(=O)oc2cc(OCCSCCN3CCCCC3)ccc12,1,-12,-66*,3,-2
CC(C)C(=O)NC(c1cccs1)c1cc([N+](=O)[O-])c2cccnc2c1O (stereo not given),-8,-13,?,-84*,11
Clc1cccc(N2CCN(CCCN3CCN(c4ccccc4)CC3)CC2)c1,3,-4,-79*,-3,-5
CSc1ccccc1NS(=O)(=O)c1ccc2c(c1)OCCO2,1,0,-85*,/,-1
Cc1ccc(S(=O)(=O)Nc2nc3ccc(C)cc3nc2Nc2ccc3c(c2)OCCO3)cc1,/,/,/,/,11
Cc1ccc(-c2ccc3c(N)c(C(=O)Nc4ccccc4)sc3n2)cc1,/,/,/,/,-9
C#CCN(C#N)c1nc(NCC)nc(NC(C)C)n1,7,-4,-6,/,8
O=C(CSc1ccc(F)cc1)NCCCSc1ccccc1,/,/,/,/,10
Cc1c(C)c2ccc(OC(C)C(=O)NCc3cccnc3)cc2oc1=O (stereo not given),/,/,/,/,3
O=C1NN(c2cccc(Br)c2)C(=O)/C1=C/c1ccc(-c2cc([N+](=O)[O-])ccc2O)o1,1,0,-27,-86*,-6
CCc1nc2ccc(C(=O)NC3CCN(Cc4ccccc4)CC3)cn2c1N(C)Cc1cc2ccccc2s1,3,-10,-68*,-9,-6
S=C1NCCc2ccccc2C1c1ccccc1Cl (stereo not given),23,-3,-64*,11,-1
Cc1cccc(N2CCN(CC(O)COc3ccc4ccccc4c3)CC2)c1 (stereo not given),-1,47*,?,0,-6
COc1cc2nc(NC(=O)c3ccc(F)cc3)[nH]c(=O)c2cc1OC,/,/,/,/,-6
COCCn1c(SCC(=O)N2CCCCC2)nc2ccccc2c1=O,-65*,-14,-27,/,-4
CC1=NN(c2cccc([N+](=O)[O-])c2)C(=O)C1,-50*,6,13,13,-1
Cc1ccccc1Nc1n[nH]c(=S)s1,-9,-4,?,?,-1
CS(=O)(=O)c1ccc(-n2nnc3ccccc32)c([N+](=O)[O-])c1,-9,-11,?,-1,3
CCC1CCCCN1C(=O)Cn1c(=O)n(-c2ccc(F)c(C)c2)c(=O)c2sccc21 (stereo not given),/,/,/,/,-39*
CC(=O)/C(=N\Nc1cccc(Cl)c1)Sc1nnc(-c2ccccc2)n1-c1ccccc1,5,-20,-54*,-3,-1
O=C(N[C@@H](C(=O)NCc1ccccn1)c1ccccc1)C(c1ccccc1)c1ccccc1,/,/,/,/,1
Cc1cccc(N2CCN(C(=O)c3ccncc3)CC2)c1C,0,46*,16,-1,-5
O=c1[nH]cnc2c([N+](=O)[O-])cccc12,-7,-11,-80*,-12,-5
SMILES,PI4K2A inh,D3 ag,DRD3 antagonist,PI5P4K alpha inh,LDHA block
CCOC(=O)c1ccc(NC(=O)Cn2ncc(Cl)c(Cl)c2=O)cc1,-15,-6,?,-72*,0
CC(C)OCCCn1c(=S)[nH]c2ncccc2c1=O,-1,0,0,-3,-8
O=C(COC(=O)c1cc(Cl)ccc1[N+](=O)[O-])Nc1ccc2c(c1)OC(F)(F)O2,/,/,/,/,-10
CN(CC(=O)NC(=O)NC1CCCCC1)Cc1ccc(C(F)(F)F)cc1,/,/,/,/,1
Cc1cc(Cl)cc(C)c1OCCOCCNCc1ccccc1,-1,-9,-80*,9,-16
CCn1cc(C#N)c(=O)n(Cc2nc(-c3ccc(Cl)cc3)no2)c1=O,/,/,/,/,3
O=C(Nc1nccs1)c1cc(-c2ccccc2)nc2ccccc12,0,44*,16,13,-5
CCOC(=O)C1CCN(CC(=O)N2CCc3ccccc32)CC1,-10,-25,-74*,1,-9
N#Cc1c(-c2ccccc2)[nH]c(=S)[nH]c1=O,-9,0,-60*,-62*,0
Cn1c(NC(=O)c2ccc(F)cc2)nc2ccccc21,-6,-9,-14,-4,-3
COc1ccc(NC(=O)CN(C)C(=O)C2=COCCO2)cc1,3,1,-59*,-2,-13
Cc1ccc(S(=O)(=O)N(Cc2ccco2)Cc2ccco2)cc1,/,/,/,/,-7
CCn1cc([N+](=O)[O-])c(C(=O)N2N=C(c3ccc4ccccc4c3)CC2c2cc(Br)ccc2O)n1 (stereo not given),-5,2,-61*,0,0
CC(C)(C)C1CCc2nc(Cl)c(C#N)c(C#N)c2C1 (stereo not given),/,/,/,/,3
CCc1nnc(NC(=O)c2ccc(S(=O)(=O)N(C)Cc3ccccc3)cc2)o1,1,-1,-1,-2,1
COc1ccccc1-c1nc(-c2ccccn2)no1,-64*,0,2,?,4
COc1ccc(OC)c(C2C(C(=O)c3cccs3)=C(O)C(=O)N2c2cc(C)on2)c1 (stereo not given),8,4,-69*,4,0
COc1ccc(/C=C\c2nc(O)c([N+](=O)[O-])c(=O)[nH]2)cc1O,-6,-2,-27,-74*,17
CN1CCc2cc3c(c4c2[C@H]1[C@H](O)c1ccccc1-4)OCO3,-5,12,12,7,15
Oc1ccccc1/C=N/Nc1nccnc1Cl,-9,4,51,/,-3
CC(C)c1ccc(O)c(NC(=O)c2cccnc2)c1,-6,-13,-19,/,3
O=C(COC(=O)c1sc2cc(F)ccc2c1Cl)Nc1ccccc1,/,/,/,/,-8
COC(=O)C1=C(C(=O)OC)[C@@H]2N(C)c3ccccc3[C@@]23C[C@@H](CO)N(C(=O)c2cccs2)C3=N1,4,-18,-51*,3,2
O=C(/C(=C\OCc1ccc(Cl)cc1)Cc1ccc(Cl)cc1)c1ccccc1,/,/,/,/,7
O=C(C1=C(O)C(=O)N(c2nncs2)C1c1ccccc1)c1cccs1 (stereo not given),/,/,/,/,11
O=C(CC1CCCCC1)NNC(=O)c1cccc(Cl)c1,/,/,/,/,-9
COCCOC(=O)c1c(C)nc(SCC(=O)Nc2cccc3ccccc23)c(C#N)c1-c1ccco1,5,-2,-65*,0,-16
Cc1ccc(-c2csc(NCCn3c(-c4ccncc4)nc4ccccc43)n2)cc1,2,51*,120,20,0
Cc1cn2c(N)c(C=C3C=C(Cl)C(=O)C(Cl)=C3)c(=O)nc2s1,1,0,5,-78*,-4
O=C(COC(=O)c1nn(-c2ccccc2)c(=O)c2ccccc12)NC12CC3CC(CC(C3)C1)C2,/,/,/,/,7
